# D1 PAM: Potentiators of Human D1 Dopamine Receptor: qHTS; AID 504651, 2011; HEK293 TREx D1 cells, calcium flux, dopamine EC20 potentiation; actives 0.036% (n = 360,000); D(1A) dopamine receptor (Homo sapiens), P21728; potentiation, % at 10 µM; in the data active means potentiation above about 30%; further: 0% is about no effect
# Target sequence (P21728 whole entry, looked up): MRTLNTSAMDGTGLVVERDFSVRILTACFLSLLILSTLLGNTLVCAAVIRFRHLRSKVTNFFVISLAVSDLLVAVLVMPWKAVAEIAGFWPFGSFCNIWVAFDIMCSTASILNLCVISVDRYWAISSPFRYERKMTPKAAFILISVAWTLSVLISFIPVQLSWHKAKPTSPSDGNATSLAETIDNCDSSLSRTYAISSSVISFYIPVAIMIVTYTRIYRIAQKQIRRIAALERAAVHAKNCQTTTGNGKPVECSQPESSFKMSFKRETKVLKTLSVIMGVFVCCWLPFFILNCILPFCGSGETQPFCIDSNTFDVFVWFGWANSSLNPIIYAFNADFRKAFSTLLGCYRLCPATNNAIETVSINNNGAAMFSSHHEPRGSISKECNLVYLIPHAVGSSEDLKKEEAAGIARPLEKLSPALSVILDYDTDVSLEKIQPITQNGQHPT
# D1 antag: Antagonist of Human D 1 Dopamine Receptor: qHTS; D(1A) dopamine receptor (Homo sapiens), P21728; HEK293 TREx D1 cells, calcium flux, dopamine EC80; active compounds read low; activity change, negative = inhibition, % at 10 µM; actives 3.2% (n = 360,000); in the data active means activity change below about -30%; further: on the % scale 0 is the no-effect control and ±100 the full control effect
#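 Tetracycline-induced HEK293 Trex D1 cells, force-coupled to calcium, dye-loaded; compounds added and read 180 s, then EC80 dopamine added and calcium flux tracked kinetically another 180 s.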
# D1 ag: Allosteric Agonists of the Human D1 Dopamine Receptor: qHTS. D(1A) dopamine receptor (Homo sapiens), P21728. HEK293 T-REx D1 cells, calcium flux, agonist mode. activation, % at 2 µM. actives 1% (n = 360,000); further: 0% is about no effect
#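 Tetracycline-induced HEK293 TREx D1 cells, force-coupled to calcium signalling, were dye-loaded with a no-wash calcium kit. Compound was pin-added after a 10 s baseline. Fluorescence was read kinetically at 1 cycle/s for 180 s, with calcium rises flagged as agonism.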
# TRHR ag: qHTS for Small Molecule Agonists and Allosteric Enhancers of Human TRH Receptor: Primary Screen for Agonists | TRHR cells, calcium flux fluo-8, FDSS agonist mode | activation, % at 2 µM | actives 0.18% (n = 360,000) | AID 493084, 2011; further: 0% is about no effect
#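 Steps: seed TRHR cells overnight; add fluo-8 no-wash Ca dye, RT 30 min–1.5 h; record 10 s baseline; pin-transfer compounds; monitor fluorescence 1 cycle/s for the agonist window. Calcium increases flag candidate agonists.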
# TRHR enhancer: qHTS for Small Molecule Agonists and Allosteric Enhancers of Human TRH Receptor: Primary Screen for Enhancers; Thyrotropin-releasing hormone receptor (Homo sapiens), P34981; TRHR cells, fluo-8 calcium fluorescence, EC20 TRH enhancement; enhancement, % at 2 µM; actives 0.66% (n = 360,000); AID 493056, 2011; in the data active means enhancement above about 30%; further: 0% is about no effect
#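 TRHR-expressing cells loaded with fluo-8 calcium dye were read kinetically (ex 480/em 530) during compound addition, then stimulated with an EC20 of TRH (10 nM final). Enhancement of the Gq-mediated intracellular calcium response was scored.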
# * marks the source's active call; other numbers are inactive results; ! = a repeat was not active. This is a sample that favours compounds with a hit; in the whole collection about 4.7% have one here. Unless noted, no stated cut-off is given here; in the data, active means activation above about 30%; inactive means the rest.
SMILES,D1 PAM,D1 antag,D1 ag,TRHR ag,TRHR enhancer
O=C(COC(=O)c1ccc(Cl)cc1[N+](=O)[O-])NC(=O)c1ccccc1,1,-11,4,1,-3
O=C(CCc1nc(-c2ccccc2)no1)Nc1cc(C(F)(F)F)ccc1Cl,6,14,61*,0,0
COc1ccc(N2CCN(Cc3nc4c(c(=O)[nH]c(=O)n4C)n3Cc3ccccc3F)CC2)cc1,2,2,-1,-1,2
CC(NC(=O)CCNC(=O)N1CCn2c1nc1ccccc12)c1ccccc1 (stereo not given),-3,12,0,0,3
COc1ccccc1N1CCN(CCCC(=O)c2ccc(F)cc2)CC1,-9,-80*,6,0,22
CCCN1CCN(CCCNC(=O)c2cc3c(s2)-c2ccccc2OC3)CC1,-11,-12,5,0,37*!
COc1cc2oc3ccccc3c2cc1N(CC(=O)N(C)C)S(=O)(=O)c1ccccc1,0,-5,1,1,-7
COc1ccc(CN2C(=O)C(Cc3ccccc3)Nc3ncnc(N4CCc5ccccc5C4)c32)cc1 (stereo not given),-3,-6,0,0,-8
O=C(Cn1cc(C(F)(F)F)ccc1=O)N1CCc2ccccc2C1,5,-1,4,0,7
O=C(N/N=C/c1ccc(OC(=O)c2ccccc2Cl)cc1)c1ccccn1,3,-15,1,0,31*
CCOC(=O)C1=C(O)/C(=C\c2cc(C)n(-c3ccc(F)cc3)c2C)N=C1C,-2,-32*,6,4,1
CC(=O)Nc1ccc(OCC(O)CN2CCN(S(=O)(=O)c3ccc(NC(C)=O)cc3)CC2)cc1 (stereo not given),5,-34*,3,0,4
COc1ccc(OCc2nc3ccc(S(=O)(=O)Nc4ccccc4Cl)cc3[nH]2)cc1,-11,-57*,4,0,1
Cc1ccc(CC(=O)N/N=C/c2ccc3c(c2)OCO3)cc1,10,2,-1,0,1
COc1ccc(OC)c(CNS(=O)(=O)c2cc(-c3onc(C)c3C)ccc2C)c1,-7,-38*,2,0,1
CCc1ccc(-c2nc(CN3CCC(C(=O)NCCc4ccc(OC)c(OC)c4)CC3)c(C)o2)cc1,-6,-25,30*,0,-3
CCc1ccccc1NC(=O)CN1C(=O)c2cccnc2Oc2ccc(Cl)cc21,-3,-36*,1,-1,-4
CN(C)CCCN(C(=O)c1ccc2c(c1)OCCO2)c1nc2ccccc2s1,-5,-18,28,2,-3
COc1ccc2cc(C(N)=O)c(=Nc3ccccc3)oc2c1,-2,1,1,0,8
O=C(O)c1ccc(S(=O)(=O)N[C@H](Cc2ccc(C(F)(F)F)cc2)C(=O)O)cc1,-7,-7,0,0,-14
CCC(CC)C(=O)Nc1ccc(Sc2ccc([N+](=O)[O-])cc2)cc1,-8,-35*,31*,0,4
O=C(NCC1CCCO1)c1cccc(Oc2ccc([N+](=O)[O-])cc2)c1 (stereo not given),-6,-35*,11,-1,3
COc1ccccc1N1CCN(c2nc3c(S(=O)(=O)c4ccccc4)nnn3c3ccc(Cl)cc23)CC1,-4,24,0,0,0
CCNC(=S)Nc1cccc([N+](=O)[O-])c1,-6,-13,9,0,-4
Cc1ccccc1CSCc1nc2ccccc2[nH]1,-9,-30*,13,-1,-5
Cc1ccc2cc(NC(=O)Cc3ccccc3)ccc2n1,2,-7,1,0,3
CCOc1ccccc1CNC(=O)c1cc(-c2ccc(C)c(C)c2)nc2ccccc12,0,27,4,0,2
CCCN(CCC)S(=O)(=O)c1ccc(NC(=O)c2cc(C(=O)OC)cc([N+](=O)[O-])c2)cc1,1,-38*,1,0,11
